Measured values from PubChem BioAssay (NCATS).
Records with an inconclusive call do not appear. Active and inactive are the calls of the source. Calls follow the shape of the dose curve; as a rule, active = well fitted curve in the direction sought with a large enough effect; inconclusive = small, poorly fitted or top-dose-only effect, or another doubt; inactive = no such curve, though single readings can be large or run the other way.

Key:
[1] = target: T1, Hexokinase-4 (Homo sapiens) + Glucokinase regulatory protein (Homo sapiens) (UniProt P35557+Q14397); experiment: qHTS assay for inhibitors of recombinant human GCK-GKRP interaction: Diaphorase-coupled assay (AID 743205); settings: G6PDH/diaphorase resorufin fluorescence; series mostly up to 57.5 µM
T1 sequence (P35557 whole entry, looked up): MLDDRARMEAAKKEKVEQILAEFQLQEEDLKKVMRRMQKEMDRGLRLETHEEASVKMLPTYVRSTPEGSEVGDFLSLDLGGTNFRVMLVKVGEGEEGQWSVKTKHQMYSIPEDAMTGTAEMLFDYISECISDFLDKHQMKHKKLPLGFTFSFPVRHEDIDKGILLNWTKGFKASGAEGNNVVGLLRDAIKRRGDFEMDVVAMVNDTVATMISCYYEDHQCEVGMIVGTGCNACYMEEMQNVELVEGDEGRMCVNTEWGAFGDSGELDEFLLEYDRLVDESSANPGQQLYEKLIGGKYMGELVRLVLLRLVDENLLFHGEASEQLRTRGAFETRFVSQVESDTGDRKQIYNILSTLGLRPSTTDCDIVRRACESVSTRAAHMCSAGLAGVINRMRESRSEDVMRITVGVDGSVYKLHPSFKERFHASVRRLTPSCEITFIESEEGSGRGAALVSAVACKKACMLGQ
T1 sequence (Q14397 whole entry, looked up): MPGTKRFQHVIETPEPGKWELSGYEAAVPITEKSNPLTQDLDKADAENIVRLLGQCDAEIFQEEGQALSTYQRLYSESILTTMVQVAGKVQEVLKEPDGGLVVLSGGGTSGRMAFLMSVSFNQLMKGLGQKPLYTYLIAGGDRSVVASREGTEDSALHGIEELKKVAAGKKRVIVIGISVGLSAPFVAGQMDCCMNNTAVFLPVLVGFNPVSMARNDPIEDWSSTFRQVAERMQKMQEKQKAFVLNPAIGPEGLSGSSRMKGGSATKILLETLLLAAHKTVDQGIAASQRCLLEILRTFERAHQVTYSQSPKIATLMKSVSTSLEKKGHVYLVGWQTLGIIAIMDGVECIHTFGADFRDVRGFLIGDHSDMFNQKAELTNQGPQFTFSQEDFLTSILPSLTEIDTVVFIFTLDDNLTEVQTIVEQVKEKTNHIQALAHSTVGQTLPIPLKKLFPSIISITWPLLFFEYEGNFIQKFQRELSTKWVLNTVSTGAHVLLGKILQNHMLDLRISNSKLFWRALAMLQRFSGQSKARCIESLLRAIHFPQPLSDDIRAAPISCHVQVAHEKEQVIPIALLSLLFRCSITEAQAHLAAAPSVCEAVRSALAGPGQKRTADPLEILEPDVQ
Summary of the method: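 Inhibitors of the GCK–GKRP complex relieve GKRP suppression of GCK, detected through a G6PDH–diaphorase cascade reducing resazurin. Human GST-GCK and FLAG-GKRP are used at 10 nM with 5 mM glucose and 0.4 mM ATP.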

[2] = target: T1, Hexokinase-4 (Homo sapiens) + Glucokinase regulatory protein (Homo sapiens); experiment: qHTS assay for inhibitors of recombinant human GCK-GKRP interaction: ADP-Glo assay (AID 743206); settings: ADP-Glo luminescence, 60 min; series mostly up to 76.9 µM;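 also: plate controls were DMSO plus enzyme for no effect and no enzyme for full effect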
Summary of the method: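 Pin-transferred compounds meet a 15 nM GST-GCK/15 nM FLAG-GKRP/2 uM S6P mix (dispense concentrations). ATP is then added to 0.4 mM final with 5 mM glucose, and the reaction runs 60 min at room temperature. ADP is quantified luminescently.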

[3] = target: T1, Hexokinase-4 (Homo sapiens) + Glucokinase regulatory protein (Homo sapiens); experiment: qHTS assay for inhibitors of recombinant human GCK-GKRP interaction: HTRF assay (AID 743207); settings: recombinant GCK-GKRP HTRF binding, 60 min, with sorbitol-6-phosphate; series mostly up to 57.5 µM;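 also: 0% = DMSO with GCK present and -100% = DMSO wells lacking GCK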
Summary of the method: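 Steps: dispense GCK–GKRP complex (5 nM each, GST- and FLAG-tagged) with 2 uM S6P; pin in compounds; add XL665/Eu-cryptate-labelled antibodies; incubate 60 min at room temperature; read time-resolved FRET at 665 and 615 nm.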

[4] = qHTS Assay for Identifying Gametocytocidal Compounds (AID 743244);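 also: % is scaled to controls: 0 for no effect and ±100 for the full control effect; actives lower the fluorescent signal which means gametocytes are killed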; settings: P. falciparum 3D7 stage III-V gametocytes, alamarBlue, 72 h; max response: stronger effect = lower value
Summary of the method: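 Stage III–V gametocytes of P. falciparum 3D7 were seeded at 20,000 cells/well onto pre-dispensed compounds. After 72 h, 37 °C, 5% CO2, alamarBlue was added for another 24 h.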

O=C1NC(=O)c2cc(Nc3ccccc3)c(Nc3ccccc3)cc21
inactive: Potency [1] | Potency [2] | Potency [3] | max response [4] 5.21%

C=CC1(C)CC(=O)C2(O)C(C)(O1)C(OC(C)=O)C(O)C1C(C)(C)CCC(O)C12C (centres undefined)
inactive: Potency [1] | Potency [2] | Potency [3] | max response [4] 15.4%

Cn1c(=O)[nH]c2ncn(C)c2c1=O
inactive: Potency [1] | Potency [2] | Potency [3] | max response [4] 2.01%

Nc1ccc(CCNc2ncnc3c2ncn3C2OC(CO)C(O)C2O)cc1 (centres undefined)
inactive: Potency [1] | Potency [2] | Potency [3] | max response [4] 12.3%

CCCCCCCCCC[Si](C)(C)CCC(=O)NC(Cc1ccc(C)cc1)c1ccccc1 (centres undefined)
inactive: Potency [1] | Potency [2] | Potency [3] | max response [4] 13.6%

N#CC(C#N)=C(N)/C(C#N)=C/c1ccc(O)cc1
inactive: Potency [1] | Potency [2] | Potency [3] | max response [4] 11.4%

CCCC[C@@]1(C2CCCC2)Cc2cc(OCC(=O)O)c(Cl)c(Cl)c2C1=O
inactive: Potency [1] | Potency [2] | Potency [3] | max response [4] 8.17%

CN1CCN(c2nc3cc(C(F)(F)F)ccc3n3cccc23)CC1
inactive: Potency [1] | Potency [2] | Potency [3] | max response [4] 14.6%

CN(C)S(=O)(=O)c1ccc2c(c1)/C(=C/c1cc3c([nH]1)CCCC3)C(=O)N2
inactive: Potency [1] | Potency [2] | Potency [3] | max response [4] -2.03%

NC(Cc1cccc(-c2ccccc2CP(=O)(O)O)c1)C(=O)O (centres undefined)
inactive: Potency [1] | Potency [2] | Potency [3] | max response [4] 13.4%

C[C@@H](NCCc1ccc(O)cc1)[C@@H](O)c1ccc(O)cc1
inactive: Potency [1] | Potency [2] | Potency [3] | max response [4] 2.62%
